Values without a mark were called inactive. Results filed as inconclusive are left out. Activity calls are given as the source filed them. Unless noted, the call rests on the fitted dose curve; in most records, active means well fitted curve in the direction sought with a large enough effect in the repeat runs; inconclusive means weak or mixed curves; inactive means flat fitted curve, though single readings scatter.

Experiment [1] is described as follows: qHTS assay to test for compound auto fluorescence at 535 nm (green) in HEK293 cells (AID 720680).
A short description of experiment [2]: qHTS assay to test for compound auto fluorescence at 460 nm (blue) in HEK293 cell free culture (AID 720681). Further: potency means the concentration at half of the fitted maximal effect. In outline: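 Blue fluorescence (Ex 405/Em 460 nm, triamterene-equivalent) was read immediately after pin transfer of compound or DMSO into medium (DMEM, 10% FBS) without cells.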
Experiment [3] in a line: qHTS assay to test for compound auto fluorescence at 535 nm (green) in HEK293 cell free culture (AID 720682). In outline: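 Using fluorescein as calibrant, autofluorescence was quantified at 485/535 nm in cell-free DMEM containing 10% FBS after pintool addition of compound or vehicle.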
The nature of experiment [4]: qHTS assay to test for compound auto fluorescence at 590 nm (red) in HEK293 cell free culture (AID 720683). In outline:
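Red-channel autofluorescence of compounds in culture medium (DMEM, 10% FBS), no cells, measured at 540/590 nm. Rose Bengal sodium is the reference fluorophore for equivalence.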

Experiment [5] is described as follows: qHTS assay to test for compound auto fluorescence at 590 nm (red) in HepG2 cell free culture (AID 720684). In outline:
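Plate contents were MEM with 10% FBS plus test compound or DMSO, no cells. Fluorescence was recorded with 540 nm excitation and 590 nm emission.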

Experiment [6] is described as follows: qHTS assay to test for compound auto fluorescence at 460 nm (blue) in HepG2 cell free culture (AID 720685). In outline:
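Compound (23 nL) or DMSO pinned into cell-free MEM with 10% FBS; blue fluorescence read at 405/460 nm excitation/emission, expressed as auto-fluorescence equivalency to triamterene.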

The nature of experiment [7]: qHTS assay to test for compound auto fluorescence at 535 nm (green) in HepG2 cell free culture (AID 720686).
A short description of experiment [8]: qHTS assay to test for compound auto fluorescence at 460 nm (blue) in HepG2 cells (AID 720687). In outline: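 Blue-channel autofluorescence (Ex/Em 405/460 nm, triamterene-equivalent) was measured after 1 hr compound exposure at 37 C, 5% CO2. Cells were HepG2, plated overnight at 37 C in MEM plus 10% FBS.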
The target in experiment [9] is Glucocorticoid receptor (Homo sapiens) (UniProt P04150). Description: qHTS assay to identify small molecule agonists of the glucocorticoid receptor (GR) signaling pathway (AID 720691; active means well fitted activation curve with a large enough effect in the signal ratio in the repeat runs, not every such curve was filed as active; the % refers to the signal ratio). In outline: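 Reporter read-out: fluorescence intensity following 2 h room-temperature LiveBLAzer B/G FRET substrate loading. Prior step: GR-bla HeLa cells held 4 h, then treated 18 h at 37 C.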

Experiment [10] shares this target. Briefly: qHTS assay to identify small molecule antagonists of the glucocorticoid receptor (GR) signaling pathway (AID 720692; active means well fitted inhibition curve with a large enough effect in the signal ratio in the repeat runs, not every such curve was filed as active; the % refers to the signal ratio; further: potency means the concentration at half of the fitted maximal effect). In outline:
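Dexamethasone (5 nM final) stimulated a stably integrated GRE-beta-lactamase reporter in HeLa cells during 18 h co-incubation with compounds; signal was quantified as fluorescence intensity of B/G FRET substrate after 2 h.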

Glucocorticoid receptor (Homo sapiens), sequence (P04150 whole entry, looked up): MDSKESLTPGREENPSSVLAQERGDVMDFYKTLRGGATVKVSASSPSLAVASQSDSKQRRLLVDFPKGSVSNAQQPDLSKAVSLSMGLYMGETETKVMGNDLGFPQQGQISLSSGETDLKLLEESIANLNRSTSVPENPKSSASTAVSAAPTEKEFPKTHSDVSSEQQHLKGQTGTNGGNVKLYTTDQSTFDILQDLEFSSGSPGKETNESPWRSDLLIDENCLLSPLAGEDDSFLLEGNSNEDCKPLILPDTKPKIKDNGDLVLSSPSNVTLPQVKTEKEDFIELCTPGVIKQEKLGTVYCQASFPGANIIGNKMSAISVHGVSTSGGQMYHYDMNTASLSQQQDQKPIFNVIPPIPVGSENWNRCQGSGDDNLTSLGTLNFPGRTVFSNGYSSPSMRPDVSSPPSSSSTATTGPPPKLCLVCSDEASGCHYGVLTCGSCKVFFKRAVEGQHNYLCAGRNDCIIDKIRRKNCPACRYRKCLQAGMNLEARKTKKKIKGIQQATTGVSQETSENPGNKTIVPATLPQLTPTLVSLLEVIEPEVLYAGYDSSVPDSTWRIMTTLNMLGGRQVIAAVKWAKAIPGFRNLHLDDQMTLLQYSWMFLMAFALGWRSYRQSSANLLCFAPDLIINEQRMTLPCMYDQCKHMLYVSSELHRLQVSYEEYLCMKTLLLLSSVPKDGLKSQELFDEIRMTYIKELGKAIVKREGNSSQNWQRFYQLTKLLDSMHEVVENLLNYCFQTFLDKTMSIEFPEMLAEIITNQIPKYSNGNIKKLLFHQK

With `C=CC(=O)Nc1cc2c(Nc3ccc(F)c(Cl)c3)ncnc2cc1OCCCN1CCOCC1`, the Potency entry in experiment [1], in [2], in [3], in experiment [4], in experiment [5] and in experiment [6] was “inactive” throughout. The Potency entry in experiment [7], in experiment [8] and in [9] was “inactive” in each case. Moreover, in [10], the Potency was 3.01 µM (active).
On to `O=C(O)c1cc(N=Nc2ccc([N+](=O)[O-])cc2)ccc1O`, for which the Potency entry in experiment [1], in experiment [2], in experiment [3], in experiment [4], in [5] and in experiment [6] was “inactive” each time. The Potency entry in experiment [7] and in experiment [8] was “inactive” each time. For the same molecule, in [10], the Potency is 27 µM (active).
`CC(=O)c1ccc(C(C)=O)cc1`: the Potency result in [1], in experiment [2], in [3], in [4], in experiment [5] and in experiment [6] was “inactive” in each case. Moreover, the Potency result in experiment [7], in experiment [9] and in [10] was “inactive” throughout.
Consider `OCC(F)(F)F`, for which the Potency entry in experiment [1], in experiment [2], in [3], in experiment [4], in [5] and in [6] was “inactive” in each case. In addition, the Potency result in experiment [7], in [8], in experiment [9] and in experiment [10] was “inactive” each time.
Consider `CCCCCc1ccc(Cl)cc1`, for which the Potency result in [1], in [2], in experiment [3], in experiment [4], in experiment [5] and in [6] was “inactive” throughout. In addition, the Potency result in [7], in [8], in experiment [9] and in experiment [10] was “inactive” in each case.
`CCCCCCOC(=O)C(C)CC` (stereo not given): the Potency entry in experiment [1], in experiment [2], in [3], in [4], in [5] and in [6] was “inactive” each time. In addition, the Potency result in [7], in experiment [8], in experiment [9] and in experiment [10] was “inactive” in each case.
Take `COc1cc(S(=O)(=O)O)c(C)cc1N=Nc1c(O)ccc2cc(S(=O)(=O)O)ccc12`: the Potency result in [1], in experiment [2], in experiment [3], in experiment [4], in experiment [5] and in experiment [6] was “inactive” each time. Besides, the Potency result in experiment [7], in [8], in experiment [9] and in [10] was “inactive” each time.
Consider `O=c1oc2cc(O)ccc2c2oc3cc(O)ccc3c12`, for which the Potency result in experiment [1], in experiment [3], in [4], in experiment [5], in experiment [7] and in experiment [9] was “inactive” in each case. Moreover, the Potency in experiment [2] was 5.01 µM (active).
Consider `Sc1nc2ccccc2s1`, for which the Potency entry in experiment [1], in [2], in experiment [3], in experiment [4], in [5] and in experiment [6] was “inactive” throughout. Further, the Potency entry in experiment [7], in experiment [9] and in [10] was “inactive” throughout.
In the case of `O=c1[nH]c(=O)n([C@H]2C[C@H](O)[C@@H](CO)O2)cc1F`, the Potency entry in [1], in experiment [2], in [3], in [4], in [5] and in experiment [6] was “inactive” in each case. The Potency result in [7], in experiment [8] and in [10] was “inactive” each time.
Turning to `CNC(=O)c1ccccc1Sc1ccc2c(/C=C/c3ccccn3)n[nH]c2c1`, the Potency result in experiment [1], in experiment [2], in experiment [3], in experiment [4], in experiment [5] and in experiment [6] was “inactive” in each case. The Potency result in experiment [7] and in [10] was “inactive” in each case.
For `CC(C)CCOC(=O)/C=C/c1ccccc1`, the Potency entry in experiment [1], in experiment [2], in [3], in experiment [4], in experiment [5] and in experiment [6] was “inactive” throughout. Also, the Potency result in experiment [7], in [8], in [9] and in [10] was “inactive” in each case.
For `CC[C@H](C)COC(=O)/C=C/c1ccc(N=Cc2ccc(OC)cc2)cc1`, the Potency result in experiment [1], in experiment [2], in experiment [3], in [4], in experiment [5] and in experiment [6] was “inactive” throughout. Also, the Potency entry in experiment [7], in [9] and in experiment [10] was “inactive” each time.
As for `CCc1ccc(Br)cc1`, the Potency entry in experiment [1], in [2], in [3], in experiment [4], in experiment [5] and in experiment [6] was “inactive” throughout. In addition, the Potency entry in experiment [7], in [8], in experiment [9] and in experiment [10] was “inactive” in each case.
As for `O=C(O)c1cccc(C(F)(F)F)c1`, the Potency entry in experiment [1], in [2], in experiment [3], in [4], in [5] and in experiment [6] was “inactive” each time. Also, the Potency result in experiment [7], in experiment [8], in experiment [9] and in [10] was “inactive” in each case.
Take `CCO[Si](OCC)(OCC)OCC`: the Potency entry in [1], in experiment [2], in [3], in experiment [4], in experiment [5] and in experiment [6] was “inactive” in each case. Also, the Potency entry in [7], in experiment [9] and in experiment [10] was “inactive” in each case.
With `Cc1cc(C)c(/C=C2\C(=O)Nc3ccccc32)[nH]1`, the Potency result in experiment [1], in [2], in experiment [3], in [4], in [5] and in [6] was “inactive” in each case. For the same molecule, in experiment [8], the Potency result is “inactive”.
For `CCOC(=O)NNc1ccc(N(CC)CC(C)O)nn1` (stereo not given), the Potency entry in experiment [1], in [2], in experiment [3], in experiment [4], in [6] and in [7] was “inactive” throughout.
In the case of `COC(C)=O`, the Potency result in experiment [1], in [2], in experiment [3], in experiment [4], in [5] and in [6] was “inactive” throughout. For the same molecule, the Potency entry in [7], in experiment [8], in experiment [9] and in experiment [10] was “inactive” in each case.
As to `O=S(=O)(O)c1ccc(N=Nc2c(O)ccc3ccccc23)cc1`, the Potency result in experiment [1], in experiment [2], in experiment [3], in experiment [4], in experiment [5] and in experiment [6] was “inactive” throughout. The Potency result in experiment [7] and in experiment [9] was “inactive” each time.
Turning to `C[C@@H](O)[C@H](N)C(=O)O`, the Potency entry in experiment [1], in experiment [2], in experiment [3], in experiment [4], in experiment [5] and in experiment [6] was “inactive” throughout. Moreover, the Potency result in experiment [7], in experiment [8], in [9] and in experiment [10] was “inactive” throughout.

The values are drawn from PubChem BioAssay (Tox21).
